Assay outcomes as filed in PubChem BioAssay.
TRHR ag: activates the human TRH receptor | P34981 | TRHR cells, calcium flux fluo-8, FDSS agonist mode | activation, % at 2 µM | 0.18% of 360,000 active; note: 0% is about no effect
Target sequence (P34981 whole entry, looked up): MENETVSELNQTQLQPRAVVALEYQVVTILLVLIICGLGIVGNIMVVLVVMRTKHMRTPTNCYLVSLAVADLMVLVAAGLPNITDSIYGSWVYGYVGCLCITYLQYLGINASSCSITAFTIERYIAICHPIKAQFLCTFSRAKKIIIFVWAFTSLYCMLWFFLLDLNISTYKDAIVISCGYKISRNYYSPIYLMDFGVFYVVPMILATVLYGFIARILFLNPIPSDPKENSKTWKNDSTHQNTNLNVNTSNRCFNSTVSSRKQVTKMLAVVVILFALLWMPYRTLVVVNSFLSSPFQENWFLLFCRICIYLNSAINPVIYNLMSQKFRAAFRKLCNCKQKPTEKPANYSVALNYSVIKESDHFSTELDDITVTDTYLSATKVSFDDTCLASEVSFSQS
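TRHR-expressing cells, plated overnight in medium with 10% serum, were loaded with fluo-8 calcium dye at room temperature. After a 10 s baseline, library compound was pin-added and calcium release was recorded kinetically (ex 480/em 530) as agonist response.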
D1 potentiator: human D1 dopamine receptor positive modulation; P21728; HEK293 TREx D1 cells, calcium flux, dopamine EC20 potentiation; potentiation, % at 10 µM; 0.036% of 360,000 active; AID 504651; in the data active = potentiation above about 30%; note: 0% is about no effect
TRHR enhancer: allosterically enhances the human TRH receptor. TRHR cells, fluo-8 calcium fluorescence, EC20 TRH enhancement. enhancement, % at 2 µM. 0.66% of 360,000 active; in the data active = enhancement above about 30%; note: 0% is about no effect
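TRHR-expressing cells loaded with fluo-8 calcium dye were read kinetically (ex 480/em 530) during compound addition, then stimulated with an EC20 of TRH (10 nM final). Enhancement of the Gq-mediated intracellular calcium response was scored.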
D1 ag: agonists of human D1 dopamine receptor; 1% of 360,000 active; P21728; activation, % at 2 µM; HEK293 T-REx D1 cells, calcium flux, agonist mode; note: 0% is about no effect
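Agonism was scored from calcium flux recorded over 180 s (1 read/s) after pintool compound addition, following a 10-cycle baseline. Cells were inducible force-coupled HEK293 TREx D1, plated overnight at 30 C and loaded with no-wash calcium dye.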
D1 antag: antagonists of human D1 dopamine receptor; HEK293 TREx D1 cells, calcium flux, dopamine EC80; stronger effect = lower value; AID 504652; P21728; activity change, negative = inhibition, % at 10 µM; 3.2% of 360,000 active; in the data active = activity change below about -30%; note: % is set by controls: 0 for no effect and ±100 for the full control effect
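Kinetic fluorescence of a calcium dye serves as the read-out. D1-expressing Hek293 Trex cells, induced overnight at 30 C, are exposed to compound for 180 s before an EC80 dopamine addition, then read 180 s further.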
Starred values were filed as active, the others as inactive; . = not tested or not shown; ! = not active in a repeat. Rows were chosen to be rich in hits. Some 4.6% of all compounds tested hit in one or more screens of this group. Cut-off read from the data, not from the text of the source, unless noted: active = activation above about 30%; inactive = the rest.

SMILES | TRHR ag | D1 potentiator | TRHR enhancer | D1 ag | D1 antag
NC(=O)NC(=O)COC(=O)CN1C(=O)C2CCCCC2C1=O (stereo unspecified) | 1 | -1 | 36* | 1 | -9
COc1ccc(S(=O)(=O)N(CC(=O)N2CCCC2)Cc2ccccc2)cc1 | 0 | -3 | -5 | 1 | 4
O=C(CC1CCCC1)N1CCN(S(=O)(=O)c2ccc(F)cc2)CC1 | 0 | . | 3 | 7 | 14
Cc1ccc2occ(/C=N/NC(=O)c3ccncc3)c(=O)c2c1 | 0 | -2 | -1 | 1 | -34*
COc1cccc(NC(=O)C2CC2)c1 | 0 | -6 | 6 | 7 | 12
Cn1c(=O)n(C)c2cc(N3CCCC3)c(NC(=O)Nc3ccccc3)cc21 | 1 | -1 | -7 | 0 | -11
COc1ccccc1NC(=O)CN1C(=O)CSc2ccc(S(=O)(=O)N3CCCC3)cc21 | -2 | -4 | 8 | 5 | -7
O=C(c1ccc2c(=O)n3c(nc2c1)CCCCC3)N1CCN(c2ccc(F)cc2)CC1 | 0 | -11 | -2 | 1 | -50*
O=C(c1ccc(-c2cccc(C(F)(F)F)c2)o1)N1CCCCCCC1 | -1 | 1 | 2 | 0 | -40*
CCC1(CC)NC(=O)N(CC(=O)OCC(=O)Nc2ncc(Cl)cc2Cl)C1=O | 0 | -16 | 9 | 1 | -64*
CCOC(=O)N1CCN(C(=O)c2oc3ccc(S(=O)(=O)N4CCOCC4)cc3c2C)CC1 | -1 | -9 | 34* | 25 | -18
CCOC(=O)c1ccc(S(=O)(=O)N2CCN(C)CC2)cc1 | 0 | 3 | 11 | 2 | 11
N#Cc1c(SCc2ccccc2)sc(C(=O)c2ccccc2)c1N | 0 | -6 | -21 | -1 | -49*
COc1ccccc1-c1ccc(SCc2ccccc2F)nn1 | 0 | -1 | 3 | 15 | -40*
CC1CCN(CCCCOc2ccccc2-c2ccccc2)CC1 | 1 | -6 | 5 | 20 | -59*
COc1cc(C(=O)N/N=C(\C)c2ccc3c(c2)OCO3)cc(OC)c1OC | 0 | -5 | -4 | 2 | 1
O=C(/C=C/c1ccc(Cl)cc1Cl)Nc1ccc(CN2CCOCC2)cc1 | 1 | -7 | 0 | 25 | -38*
COC(=O)C1CCN(C(=O)COC(=O)c2cccc(NS(=O)(=O)c3ccccc3)c2)CC1 | 1 | 5 | -1 | 1 | 9
Clc1ccc(CCNc2ncnc3nc[nH]c23)cc1 | -1 | -5 | 4 | 19 | -35*
Cc1ccc(S(=O)(=O)NCC(=O)N(CC(=O)NCc2ccco2)Cc2ccccc2)cc1 | 0 | -4 | -5 | 2 | 17
C/C(=N\Nc1ccccc1[N+](=O)[O-])c1ccc(N2CCOCC2)cc1 | 0 | 9 | 4 | 2 | -9
OCc1cn(-c2ccccc2)nc1-c1ccc(-c2nn(-c3ccccc3)cc2CO)cc1 | 2 | -8 | -4 | 9 | 3
CCOC(=O)C(C)OC(=O)C1=C(C)NC(=O)NC1c1ccc2c(c1)OCO2 (stereo unspecified) | 0 | -3 | 1 | 7 | -10
CC(C)c1ccc(CNCc2ccccc2)cc1 | 1 | -3 | -2 | 50* | -7
Cc1ccc(C(=O)NC2CC3CCC(C2)N3Cc2ccco2)cc1 (stereo unspecified) | 0 | -28 | 4 | 0 | -70*
SMILES | TRHR ag | D1 potentiator | TRHR enhancer | D1 ag | D1 antag
COc1ccccc1NC(=S)N(Cc1cccs1)C1CCCC1 | 0 | -1 | 3 | 0 | -4
CCn1c(C(=O)N2CCC(C(=O)N3CCN(c4cc(C)ccc4C)CC3)CC2)cc2sccc21 | 0 | -3 | 4 | -1 | -36*
O=CN1CCCN(Cc2nc(Cc3ccccc3F)no2)CC1 | 0 | -4 | -6 | 4 | 0
O=C(Nc1nnc(S(=O)(=O)N2CCCCCC2)s1)c1ccc(Cl)cc1 | 1 | 8 | 37*! | 8 | 4
Cc1ccc(S(=O)(=O)N(CC(=O)Nc2c(C)cccc2C)c2cccc(Cl)c2)cc1 | -2 | 1 | -9 | 1 | -85*
O=C(CC(=O)N/N=C/c1ccc(Cl)cc1Cl)NCc1ccccc1 | 0 | 2 | 0 | 2 | 0
